GALK inhibitor: qHTS Assay for Inhibitors of Human Galactokinase (GALK) | hit rate 0.007% among 270,000 | Purified GALK, Kinase-Glo residual ATP luminescence | AID 1868, 2009 | Potency, µM (series often up to 57.5 µM), inactives show at the highest dose activity change, negative = inhibition, most hits filed as inhibitors; also: potency is read from the fitted curve at half-maximal effect
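Galactose (100 uM) and ATP (35 uM) were turned over by 5 nM GALK for 1 h at RT. Kinase-Glo Plus then converted the remaining ATP into a luminescent signal.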
VP16 counter: VP16 counterscreen qHTS for inhibitors of ROR gamma transcriptional activity | Drosophila S2 Gal4-VP16 UAS-luciferase, luminescence, 20 h | Potency, µM (series often up to 53.6 µM), for the others: top-dose activity, negative = inhibition, most hits filed as inhibitors | hit rate 3.5% among 310,000 | AID 2546, 2010;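 also: Gal4-VP16 expression switched on by copper sulfate through the metallothionein promoter; potency is read from the fitted curve at half-maximal effect; nearly all actives have a fitted effect of over 50% in size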
RORgamma inh: qHTS for inhibitors of ROR gamma transcriptional activity; Nuclear receptor ROR-gamma (Mus musculus), P51450; Drosophila S2 Gal4-RORgamma UAS-luciferase reporter, 20 h; Potency, µM (titrated, usually from 53.6 µM), for inactives: at the highest dose activity change, negative = inhibition, actives largely listed as inhibitors; hit rate 5.4% among 310,000; AID 2551, 2010; also: potency is read from the fitted curve at half-maximal effect; nearly all actives have a fitted effect of over 60% in size
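Using a luciferase readout, inhibitors were identified by reduced reporter activity in Drosophila cells coexpressing a copper-inducible Gal4–ROR gamma fusion and UAS-driven Photinus luciferase, incubated 20 hr after 700 uM copper sulfate.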
TrxR1 inh: qHTS Assay for Inhibitors of Mammalian Selenoprotein Thioredoxin Reductase 1 (TrxR1): qHTS; recombinant rTrxR1, NADPH fluorescence consumption, selenite substrate; Potency, µM (doses to about 114 µM), for the others: top-dose activity change, negative = inhibition, hits mostly inhibitors; hit rate 1% among 390,000; AID 588453, 2011; also: potency is read from the fitted curve at half-maximal effect; nearly all actives have a fitted effect of over 65% in size
Target sequence (O89049 whole entry, looked up): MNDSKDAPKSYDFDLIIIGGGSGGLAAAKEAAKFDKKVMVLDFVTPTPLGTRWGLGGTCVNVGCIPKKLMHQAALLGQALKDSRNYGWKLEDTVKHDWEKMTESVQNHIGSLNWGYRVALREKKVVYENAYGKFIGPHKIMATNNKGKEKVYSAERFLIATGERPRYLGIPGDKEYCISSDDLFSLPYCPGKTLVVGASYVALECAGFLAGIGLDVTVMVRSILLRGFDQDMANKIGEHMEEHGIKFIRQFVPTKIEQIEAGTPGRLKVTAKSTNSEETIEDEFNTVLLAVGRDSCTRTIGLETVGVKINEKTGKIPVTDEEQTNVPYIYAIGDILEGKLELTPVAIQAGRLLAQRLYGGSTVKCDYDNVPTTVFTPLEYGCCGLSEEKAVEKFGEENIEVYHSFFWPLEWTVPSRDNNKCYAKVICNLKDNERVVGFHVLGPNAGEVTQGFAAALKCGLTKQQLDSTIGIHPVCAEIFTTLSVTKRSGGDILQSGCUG
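Rat TrxR1 (90 nM in the dispensed reagent) was pre-reduced with 400 uM NADPH for 5 min at room temperature, then incubated with compound for 15 min. After 400 uM selenite was added, NADPH fluorescence (Ex 340/Em 450 nm) was followed for 8 min.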
TrxR1 substrate: qHTS Assay for Substrates of Mammalian Selenoprotein Thioredoxin Reductase 1 (TrxR1): qHTS; Thioredoxin reductase 1, cytoplasmic (Rattus norvegicus), O89049; purified TrxR1 substrate turnover, NADPH consumption readout; Potency, µM (doses to about 114 µM), inactives show top-dose activity change, negative = substrate turnover; hit rate 0.01% among 390,000; AID 588456, 2011; also: potency is read from the fitted curve at half-maximal effect; nearly all actives have a fitted effect of over 50% in size
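Rat TrxR1, dispensed at 90 nM, was prereduced with 400 uM NADPH (final) for 5 min at ~22 deg C, then incubated with compound 15 min before 400 uM selenite. A first-read NADPH fluorescence drop versus no-compound background flagged substrates.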
FBPA coupling cs: qHTS Assay for Inhibitors of Fructose-1,6-bisphosphate Aldolase from Giardia Lamblia: Coupling assay counterscreen | coupling enzyme system counterscreen, AmpLite Red fluorescence | activity change, negative = inhibition, % at 58.2 µM, hits read low | AID 2472, 2010 | hit rate 0.67% among 290,000; in the data active = activity change below about -30%
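Coupling enzymes only (glyceraldehyde-3-phosphate) + compound, at 57.5 uM final, 10 min RT; add substrate/coupling/AmpLite Red mix, 20 min RT; fluorescence ex 525/em 598 nm. Actives flag coupling-system interference.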
* marks the source's active call; other numbers are inactive results; [ ] = dose if it differs, or a comment. Shown are actives, neighbours in structure and some others; about 5.9% of the full set was active somewhere. Unless noted, calls follow the shape of the dose curve; as a rule, active = well fitted curve in the direction sought with a large enough effect; inconclusive = small, poorly fitted or top-dose-only effect, or another doubt; inactive = no such curve, though single readings can be large; an effect the other way counts as inactive or inconclusive. % is scaled to controls: 0 for no effect and ±100 for the full control effect.

Cc1ccc2nc(-c3ccc(NC(=O)CSCC(=O)O)cc3)sc2c1 was read as GALK inhibitor 1%, VP16 counter -26%, RORgamma inh 11µM*, TrxR1 inh -9%, TrxR1 substrate 199% and FBPA coupling cs 17.
`Nc1c(Cl)ncnc1N/N=C/c1cccc(O)c1` gave GALK inhibitor 0%, VP16 counter 1%, RORgamma inh -29%, TrxR1 inh 1%, TrxR1 substrate -4% and FBPA coupling cs -1.
O=C(Cc1cc(=O)[nH][nH]1)N/N=C/c1c(Cl)cccc1Cl was read as GALK inhibitor -3%, VP16 counter inconclusive, RORgamma inh 21%, TrxR1 inh 45µM*, TrxR1 substrate -7% and FBPA coupling cs 1.
CCCCNC(=S)N(C)/N=C/c1ccc(F)cc1 was read as GALK inhibitor -3%, VP16 counter inconclusive, RORgamma inh 11µM*, TrxR1 inh 4%, TrxR1 substrate -3% and FBPA coupling cs -8.
Screening COc1ccc(C(=O)Nc2ccccc2N2CCOCC2)cc1[N+](=O)[O-] returned GALK inhibitor 1%, VP16 counter -3%, RORgamma inh -5%, TrxR1 inh -6%, TrxR1 substrate -11% and FBPA coupling cs 1.
For CCOc1ccc(C(=O)CCC(=O)N(CC)CC(=O)NCc2cccs2)cc1 the results were TrxR1 inh 5% and TrxR1 substrate 0%.
COc1ccc(S(=O)(=O)N2CCOCC2)c2ccccc12 was read as GALK inhibitor 7%, VP16 counter 3%, RORgamma inh 6%, TrxR1 inh 12%, TrxR1 substrate 1% and FBPA coupling cs 0.
`CCn1c2ccccc2c2nnc(NN)nc21` gave GALK inhibitor 3%, VP16 counter 1%, RORgamma inh inconclusive, TrxR1 inh -2%, TrxR1 substrate -8% and FBPA coupling cs -8.
CC12CCC(C(=O)N(NC(=O)c3ccc(O)cc3)C1=O)C2(C)C (stereo not drawn) was read as GALK inhibitor -1%, VP16 counter -6%, RORgamma inh -14%, TrxR1 inh 13%, TrxR1 substrate 8% and FBPA coupling cs -1.
`COc1ccc(OC)c2sc(N(CCCN(C)C)C(=O)CCS(=O)(=O)c3ccccc3)nc12` gave TrxR1 inh 2.8µM* and TrxR1 substrate -2%.
Screening CCOC(=O)C1C(=O)NC(c2ccccc2)=NC1c1ccc(O)c(OC)c1 (stereo not drawn) returned GALK inhibitor -1%, VP16 counter 2%, RORgamma inh 0%, TrxR1 inh 39%, TrxR1 substrate 4% and FBPA coupling cs 0.
Cc1cc(C(=O)Nc2c(F)cc(F)cc2Br)cs1 was read as GALK inhibitor 5%, VP16 counter 6%, RORgamma inh 5%, TrxR1 inh 25% and TrxR1 substrate 3%.
`CC(C)CCc1noc(CN2CCN(CC(=O)NC(C)C)CC2)n1` gave GALK inhibitor 5%, VP16 counter -5%, RORgamma inh inconclusive, TrxR1 inh 3%, TrxR1 substrate 2% and FBPA coupling cs 3.
COc1ccc(CC(=O)Nc2ccc(N(C)C)c3ccccc23)cc1 was read as GALK inhibitor 2%, VP16 counter 0%, RORgamma inh 14%, TrxR1 inh 12%, TrxR1 substrate 21%[57.1 µM] and FBPA coupling cs -1.
Screening COc1ccccc1-c1coc2cc(OCC(=O)OCc3ccccc3)ccc2c1=O returned GALK inhibitor -4%, VP16 counter -10%, RORgamma inh 52%, TrxR1 inh 7%[57.1 µM], TrxR1 substrate 2%[57.1 µM] and FBPA coupling cs 1.
`CN(C)C(=O)COC(=O)[C@H](Cc1ccccc1)NC(=O)c1ccco1` gave GALK inhibitor -1%, VP16 counter 8%, RORgamma inh 1%, TrxR1 inh 16%, TrxR1 substrate 10% and FBPA coupling cs 0.
Cc1ccc(-c2nc3c(c(=O)[nH]c(=O)n3Cc3ccccc3)n2C)o1 was read as GALK inhibitor 0%, VP16 counter -10%, RORgamma inh inconclusive, TrxR1 inh 32µM*, TrxR1 substrate 17%[57.1 µM] and FBPA coupling cs 0.
O=C(C1CCCO1)N1CCN(Cc2c(O)ccc3ccccc23)CC1 (stereo not drawn) was read as GALK inhibitor -3%, VP16 counter 3%, RORgamma inh -29%, TrxR1 inh 7.1µM*, TrxR1 substrate 9% and FBPA coupling cs 2.
`CC(NC(N)=O)C(=O)Nc1ccc(Cl)c(S(=O)(=O)Nc2ccc(Br)cc2)c1` (stereo not drawn) gave GALK inhibitor 7%, VP16 counter 3.2µM*, RORgamma inh 6.3µM*, TrxR1 inh 26%, TrxR1 substrate 7% and FBPA coupling cs 3.
COc1ccc(Cl)cc1C(=O)NNC(=S)NC(=O)c1cc(-c2ccccc2)nc2ccccc12 was read as GALK inhibitor 4%, VP16 counter inconclusive, RORgamma inh 14%, TrxR1 inh -26% and TrxR1 substrate -3%.
`CC1CC2C3CCC4=CC(=O)C=C[C@]4(C)[C@@]3(Cl)C(O)C[C@]2(C)C1(OC(=O)c1ccco1)C(=O)CCl` (stereo partly drawn) gave VP16 counter 2%, RORgamma inh 16µM* and FBPA coupling cs 0.
`CCOc1ccc(C(=O)CC(C(=O)O)N2CCN(Cc3ccccc3)CC2)cc1` (stereo not drawn) gave TrxR1 inh 16µM* and TrxR1 substrate -9%.
`CCCC[C@]12Cc3ccccc3[C@H](O1)C1=C(O2)C(=O)c2ccccc2C1=O` gave VP16 counter -9%[10 µM], RORgamma inh -3%[10 µM] and FBPA coupling cs 0.
Screening Cc1cccc(C(=O)c2cnc3ccccc3c2-c2ccccc2)c1 returned GALK inhibitor -3%, VP16 counter 10µM*, RORgamma inh inconclusive, TrxR1 inh -7%, TrxR1 substrate -7% and FBPA coupling cs 3.
`N#C/C(=C\c1ccc[nH]1)C(=O)N1CCCCC1` gave GALK inhibitor -3%, VP16 counter 21%, RORgamma inh 38%, TrxR1 inh -5%, TrxR1 substrate -12% and FBPA coupling cs 0.
Screening Cc1ccc(N2C(S)=C(C#N)C(=O)NC2c2ccco2)cc1 (stereo not drawn) returned GALK inhibitor 10%, VP16 counter -10%, RORgamma inh 16µM*, TrxR1 inh inconclusive, TrxR1 substrate -3% and FBPA coupling cs 2.
COc1ccc2nc(NC(=O)c3cc(=O)c4ccccc4o3)sc2c1 was read as TrxR1 inh 12% and TrxR1 substrate 0%.

Screens: PubChem BioAssay, National Center for Advancing Translational Sciences (NCATS)
